Most compounds without a hit are left out; they make up all but 4.1% or so of the library.
DAX1 inh-1: DAX1 (NR0B1) inhibition, primary screen; HEK293T StAR-luciferase reporter, SF-1/DAX-1 repression relief; inhibition, % at 6.8 µM; hit rate 1.1% among 370,000; AID 652010;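 active = inhibition above the mean over all tested compounds plus 3 SD, cut at about 3.6% in these data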;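 also: 0% = DAX-1 cells with DMSO and 100% = cells lacking DAX-1 with DMSO; higher inhibition means more luminescence from relief of DAX-1 repression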
DAX1 inh-2: inhibits human nuclear receptor DAX1. hit rate 0.99% among 340,000. P51843. inhibition, % at 6.75 µM. HEK293 Gal4-DAX1 luciferase reporter, luminescence;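 active = inhibition above the mean over all tested compounds plus 3 SD, cut at about 4.2% in these data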;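 also: 0% = DAX1-transfected cells with DMSO and 100% = empty-vector control cells with DMSO; inhibition shows as a rise in luminescence from relieved DAX1 repression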
Target sequence (P51843 207-470 limits assumed): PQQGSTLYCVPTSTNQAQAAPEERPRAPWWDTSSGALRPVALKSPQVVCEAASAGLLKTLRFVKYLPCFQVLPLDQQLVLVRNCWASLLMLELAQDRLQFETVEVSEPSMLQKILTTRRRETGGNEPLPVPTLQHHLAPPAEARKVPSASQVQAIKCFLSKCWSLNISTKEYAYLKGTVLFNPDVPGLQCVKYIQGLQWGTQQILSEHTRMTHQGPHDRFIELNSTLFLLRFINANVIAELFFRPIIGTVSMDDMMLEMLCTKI
hgDAF12 agonist: activates the H. glycines DAF-12 receptor ligand-binding domain; hit rate 1.8% among 370,000; AID 687014; activation, % at 6.8 µM; HEK293 GAL4-hgDAF12 UAS-luciferase reporter, agonist luminescence; normalized to butyrate control;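 active = activation above a cutoff set at the mean of all screened compounds plus 3 SD, cut at about 10% in these data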;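 also: 0% = DMSO wells and 100% = sodium butyrate wells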
hcDAF12 agonist: H. contortus DAF-12 activation, primary screen. activation, % at 6.8 µM. AID 652067. hit rate 1.4% among 370,000. HEK293 hcDAF-12 lit1-tk-luc reporter, luminescence; 0% DMSO, 100% Δ7-dafachronic acid;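 active = activation above the mean of all tested compounds plus 3 SD, cut at about 5.5% in these data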;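 also: 100% = response to 3 µM Δ7-dafachronic acid high control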
ssDAF-12 act: activators of S. stercoralis DAF-12 nuclear receptor | HEK293 ssDAF-12/GRIP1 lit1-tk-luc reporter, luminescence; % of 3 µM dafachronic acid response | activation, % at 6.8 µM | hit rate 1% among 370,000;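 active = activation above the mean over all tested compounds plus 3 SD, cut at about 0.9% in these data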;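 also: 0% = DMSO-only wells and 100% = 3 µM delta7-dafachronic acid wells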
* = called active by the depositor; . = no result given.

SMILES | DAX1 inh-1 | DAX1 inh-2 | hgDAF12 agonist | hcDAF12 agonist | ssDAF-12 act
O=C(NC1CC1)c1sc2cc(Cl)ccc2c1Cl | 4.3* | 1.3 | 6.5 | 1.4 | -0.1
CC(=O)N1CCN(C(=O)c2ccc3oc(CCCc4ccccc4)nc3c2)CC1 | -0.4 | 0.2 | 1.1 | 0.4 | -1.0
CC1(C)CC(N=c2cc(-c3ccccc3)oc3ccc(Cl)cc23)CC(C)(C)N1 | 0.3 | 5.9* | 3.8 | -1.2 | -1.2
Nc1nnc(/C=C/c2ccccc2)s1 | 0.9 | -0.5 | 6.1 | 5.8* | -0.9
COc1ccccc1C(=O)NC1CCCCN(Cc2ccc(C)cc2)C1=O (stereo unspecified) | -0.6 | . | 1.4 | 0.7 | -1.1
Cc1cccc(NC(=O)CSc2nnc(-c3ccncc3)n2C)c1 | 0.1 | 0.1 | 12.2* | -0.8 | -1.5
CCC(C)(C(=O)NC1CCCCC1)N(Cc1cccs1)C(=O)c1ccc(=O)[nH]c1 (stereo unspecified) | -0.5 | 4.7* | -0.5 | -0.2 | -0.7
c1ccc(CSc2ccc(-c3cccs3)nn2)nc1 | 3.8* | 0.5 | 11.9* | 0.3 | -0.7
C=CCn1c(=O)c2c(nc(-n3nc(C)cc3C)n2C)n(C)c1=O | 0.0 | -1.5 | -3.3 | -0.1 | -1.2
CC(NC(=O)C1CCC(CNc2c(N3CCCCC3)c(=O)c2=O)CC1)c1ccccc1 (stereo unspecified) | 0.3 | 5.8* | -0.6 | 0.2 | -1.2
Cc1ccc(C(=O)CSc2nnc3ccccn23)c(C)c1 | 4.4* | 0.8 | 10.7* | 5.7* | 0.1
CCc1ccc(C2c3[nH]c4ccccc4c3CCN2C(=O)c2ccc(=O)n(C)n2)cc1 (stereo unspecified) | 0.2 | -0.4 | 1.6 | 0.9 | -0.3
CCn1cc(/C=C(\NC(=O)c2cc(OC)c(OC)c(OC)c2)C(=O)N2CCOCC2)c2ccccc21 | -1.2 | 1.7 | -5.0 | -0.2 | -0.6
NC(=O)c1sc2nc(-c3ccccc3)c3c(c2c1N)CCCC3 | -2.0 | -0.5 | -4.2 | -1.6 | -2.4
CN(CC(=O)Nc1ccc(F)cc1)C(=O)CSc1nncs1 | 3.9* | 1.5 | 1.6 | 0.0 | -0.6
CC1CCC(NC(=O)C2CCN(c3cnccn3)CC2)CC1 (stereo unspecified) | 0.5 | 7.1* | 0.3 | -1.0 | -0.7
CN(CCOC(=O)c1cc2ccccc2o1)C1CN(Cc2cn(Cc3ccc([N+](=O)[O-])cc3)nn2)S(=O)(=O)C1 (stereo unspecified) | -0.3 | . | 3.0 | 0.9 | -0.9
CCCCN1CN2Cc3cc(OC)ccc3C2CS1(=O)=O (stereo unspecified) | -0.1 | . | 0.7 | 0.0 | -1.0
CC(C)[C@H]1/C(=C/C2CC2)N2C(=O)C[C@H](c3ccccc3)N=C2N1C | . | . | -1.1 | -0.3 | -0.8
Cc1ccc(-n2ncc3c(=O)n(CC(N)=O)cnc32)cc1C | 0.3 | 1.1 | 2.9 | 3.0 | -1.2
NNC(=O)CNc1ccccc1Cl | 0.2 | 1.9 | -0.5 | -0.3 | 1.0*
CC1(C)CC(=O)C2=C(C1)OC(N)=C(C#N)[C@@H]2c1ccccc1[N+](=O)[O-] | -0.3 | 0.3 | 4.1 | 1.9 | 1.5*
Cc1ccc(N(CC(=O)N/N=C/c2cccc(Br)c2)S(C)(=O)=O)cc1 | -0.1 | -0.2 | 4.2 | 3.5 | 1.4*
Nc1ncnc2c(C3OC(CO)C(O)C3O)c[nH]c12 (stereo unspecified) | -6.8 | -6.3 | -15.5 | -4.8 | -2.4
COC(=O)C1CN(Cc2cn(CCOC(C)=O)nn2)CCS(=O)(=O)N1Cc1ccccc1 (stereo unspecified) | -0.2 | . | 1.8 | 0.1 | -1.1
SMILES | DAX1 inh-1 | DAX1 inh-2 | hgDAF12 agonist | hcDAF12 agonist | ssDAF-12 act
O=C1CCC(C(=O)OCC(=O)c2c[nH]c3ccccc23)=NN1 | 0.4 | -1.2 | -0.7 | 5.6* | 0.6
Nn1c(SCc2ccc([N+](=O)[O-])cc2)nnc1-c1n[nH]c2c1CCC2 | -0.4 | . | 4.1 | -0.5 | -1.5
CCCN(C(=O)C1CCCN(c2ncnc3c2nc2n3CCCCC2)C1)c1ccccc1C (stereo unspecified) | -2.2 | . | -3.7 | -2.8 | -1.4
COc1cccc(-n2c([S-])c(C(=O)Nc3ccc(S(=O)(=O)N4CCOCC4)cc3)[n+]3cc(C(N)=O)ccc23)c1 | 0.9 | 4.2* | 9.6 | 0.7 | 0.1
COc1ccc(-n2nnc3c(SCC(=O)N4CCCc5ccccc54)ncnc32)cc1 | 0.7 | 6.3* | -3.9 | -2.5 | -1.3
CN(CC(=O)NCCc1ccccc1)S(=O)(=O)c1ccc(Br)s1 | -0.1 | -1.0 | -0.4 | -2.0 | -1.4
OCCNc1nc(-c2ccccc2)nc2ccccc12 | -0.5 | -0.2 | 5.1 | 0.7 | 1.1*
Cc1ccc(-c2nc3c4ccccc4ccn3c2Cc2cccc(F)c2)cc1 | 0.7 | . | 2.2 | 3.9 | 0.3
O=c1[nH]nc(Cc2ccc(-c3ccccc3Cl)o2)c2ccccc12 | -0.2 | -0.2 | 2.1 | 0.2 | 1.4*
O=C(O)c1cccc2c1C(=O)N(c1ccccc1)C2 | 0.2 | 0.2 | -0.4 | 0.4 | -1.4
COc1ccc(CC2(CO)CCN(Cc3cnn(C)c3C)CC2)cc1 | -0.6 | 4.9* | 1.4 | -1.1 | -2.0
O=C(Nc1ccc2[nH]ccc2c1)c1cc(-c2ccc(Cl)cc2)nc2ccccc12 | 0.1 | . | 5.7 | 6.2* | 0.8
Cn1c(C(=O)Nc2ccc3c(c2)OCO3)cc2c(=O)n(C)c3ccccc3c21 | -1.0 | 0.3 | -0.6 | -2.9 | -0.8
CCN(CC)c1ccc(C=Nn2c(-c3ccc(F)cc3)n[nH]c2=S)c(O)c1 | -1.1 | . | -1.1 | -1.1 | -1.1
O=C(OCc1ccc([N+](=O)[O-])cc1)c1ccc2ccccc2n1 | 0.3 | -1.8 | 0.5 | 4.3 | -0.6
COc1ccc(N2CCN(C(=O)CN(C)S(=O)(=O)c3cnc[nH]3)CC2)cc1 | -0.7 | 7.1* | -2.6 | 0.3 | -0.1
Cc1cccc(C2Nc3cccc4cccc(c34)N2)c1 | -0.3 | 0.7 | -1.0 | 5.7* | 1.2*
O=C(O)C1CCN(C(=O)c2ccccc2N2C(=O)[C@@H]3Cc4c([nH]c5ccccc45)C(c4cccc(Cl)c4)N3C2=O)CC1 (stereo partly specified) | -0.7 | 2.3 | 2.5 | 5.6* | 1.0*
Cc1ccc(-c2ccc(C)c(N)c2C)c(C)c1N | -1.0 | 0.3 | -2.6 | -2.4 | -1.4
Cn1c(=O)c(C(=O)NNC(=O)c2ccc(Br)cc2)c(O)c2ccccc21 | -0.3 | 4.5* | -0.4 | 3.6 | -0.2
CCN=C1NC(c2cccc(Cl)c2)C(C(=O)OC)=C(C)N1Cc1ccccc1C(F)(F)F (stereo unspecified) | -1.1 | . | 0.8 | -0.6 | -0.6
Cc1ccc(NC(=O)C2COc3ccccc3O2)c(C)c1 (stereo unspecified) | 0.4 | 2.9 | 7.0 | 2.7 | -0.6
COc1ccc(NC(=O)CSc2nnc3ccc(-c4cccnc4)nn23)cc1OC | -3.3 | 1.4 | 3.2 | -0.3 | -0.5
CCc1cccc(CC)c1NC(=S)NCc1nc2ccccc2[nH]1 | -0.4 | 5.4* | 1.5 | 1.7 | -0.4
C#CCN1C(=O)[C@]2(OC[C@@H]3Cc4ccccc4[C@@H]3C=C2C)c2ccccc21 | -0.8 | . | 0.3 | -1.7 | -1.5
COc1cccc(-c2csc(NC(C)=O)n2)c1 | 0.8 | 1.4 | 10.6* | -0.2 | -0.7

Assay outcomes: PubChem BioAssay, The Scripps Research Institute Molecular Screening Center
